PubChem BioAssay AID624312 (National Center for Advancing Translational Sciences (NCATS), 2012)
Inconclusive results are not listed. A number with no mark means an inactive call. The source made the active and inactive calls. The call rests on the fitted dose curve; in most records, active means well fitted inhibition curve with a large enough effect; inconclusive means small, poorly fitted or top-dose-only effect; inactive means no such curve, though single readings can be large or run the other way.

Each compound was assayed against Peptidyl-prolyl cis-trans isomerase NIMA-interacting 1 (Homo sapiens) (UniProt Q13526) (assay: qHTS Assay to Find Inhibitors of Pin1: Hit Validation using Tamra Binding). Settings: Pin1 Tamra-peptide displacement, fluorescence polarization, 10 min; series mostly up to 57.5 µM; activity change, negative = inhibition: at the top concentration.
Chain of Peptidyl-prolyl cis-trans isomerase NIMA-interacting 1 (Homo sapiens) (Q13526 whole entry, looked up, the tested form may be a part): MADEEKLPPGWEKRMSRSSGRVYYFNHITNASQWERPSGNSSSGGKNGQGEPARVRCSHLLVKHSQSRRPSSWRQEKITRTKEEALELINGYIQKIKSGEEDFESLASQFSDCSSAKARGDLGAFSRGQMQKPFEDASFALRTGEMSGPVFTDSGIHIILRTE
Text: The unique chemical properties of Pro allow for the adoption of two completely distinct amide bond conformations (cis and trans). Peptidyl-prolyl cis/trans isomerases (PPIases) are evolutionary conserved enzymes that catalyze cis/trans isomerization of peptidyl-prolyl peptide bonds. Distinct from all other PPIases such as cyclophilins and FK506-binding proteins (FKBPs), Pin1 binds a subset of phos.Ser/Thr-Pro-containing proteins using its protein-targeting WW domain and isomerizes only specific phos.Ser/Thr-Pro bonds, which cannot be effectively catalyzed by other known PPIases. Pin1-catalyzed conformational regulation can control a spectrum of activities of many key regulators in diverse cellular processes such as cell growth, genotoxic and other stress responses, immune response, germ cell development, neuronal differentiation and survival. Pin1 has emerged as a novel molecular timer that modulates its multiple targets at various steps of a given cellular process to synergistically control the amplitude and duration of a cellular response or process. Importantly, Pin1 is tightly regulated by multiple levels and its deregulation has an important role in a growing number of pathological conditions, including cancer, Alzheimer's disease, aging, asthma and microbial infection, providing a potentially new therapeutic option. The goal of this screen is to find small-molecule inhibitors of Pin1 using a fluorescence polarization competition assay.In the primary screen, a HiFluor-488-labeled peptide binds to the active site of Pin1 and can be displaced by compounds. Compounds were screened as a concentration-titration series that ranged from 57 uM to 0.7 nM. To validate the hits using a different read-out, this Tamra binding assays was used against all the hits identified from the primary screen. NIH Molecular Libraries Probe Production Network [MLPCN] NIH Chemical Genomics Center [NCGC] MLPCN Grant: R03 DA031663 PI Name: Dr. Kun Ping Lu, Beth Israel Deaconess Medical Center
Briefly, 2 uL of Pin1 (all columns but column 3, which just receives buffer and serves as negative control) are dispensed into Greiner black solid bottom 1536-well assay plates. Compounds are then transferred via Kalypsys pin tool equipped with 1536-pin array (10 nl slotted pins, V&P Scientific, San Diego, CA). Following addition of compound, 2 uL of Tamra-probe in buffer (all columns) is added to initiate the binding reaction. The plates are then incubated at room temperature for 10 minutes. Finally, plates are transferred to a ViewLux high-throughput CCD imager (PerkinElmer), wherein end-point measurements of fluorescence polarization are acquired. All reagents are diluted in an assay buffer consisting of 10 mM Hepes, 10 mM NaCl, 1 mM DTT, 1% glycerol and 0.01% Tween-20.

Structure (SMILES) | activity change, negative = inhibition | Potency
CC(=O)Nc1ccc(Nc2c3c4c(cccc4n(C)c2=O)C(=O)c2ccccc2-3)cc1 | -17.4% | 
O=S(=O)(Nc1cc(Sc2ncn[nH]2)c(O)c2ccccc12)c1ccccc1 | 0.852% | 
Nc1ccc2cccc(O)c2c1 |  | 26.9 µM (active)
O=S(=O)(O)c1cc(O)c2cc(Nc3ccccc3)ccc2c1 |  | 12 µM (active)
COc1ccc(S(=O)(=O)Nc2cc(Sc3ncn[nH]3)c(O)c3ccccc23)cc1 | -5.86% | 
Cc1ccc2nc(-c3ccc(N=Nc4cc(S(=O)(=O)O)c5ccccc5c4O)cc3)sc2c1S(=O)(=O)O | 282% | 
CCCCCC(=O)Nc1cc(S(=O)(=O)O)cc2cc(S(=O)(=O)O)cc(O)c12 |  | 2.39 µM (active)
COc1ccccc1Nc1ccc2c(O)cc(S(=O)(=O)O)cc2c1 |  | 7.57 µM (active)
O=S(=O)(O)c1ccc(O)c2cc(Nc3ccccc3)ccc12 |  | 3.01 µM (active)
